The results in this text go back to doi:10.1101/2024.03.05.583629.

The experiment deals with pT7_6His-AlfaTag-HOXD13 (human, UniProt P35453 263-343). Nature of the experiment: PADIT-seq. As to conditions: dsDNA, one strand shown.
Sequence of pT7_6His-AlfaTag-HOXD13 (P35453 263-343): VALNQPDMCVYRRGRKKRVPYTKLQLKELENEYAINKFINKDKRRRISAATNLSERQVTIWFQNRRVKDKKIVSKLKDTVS
For the sequence “CTCGAGGATATCAAGATCTGGCCTCGGCCGCCCAGAAGGAACCTCTAGCTAGCCGACTCACTATAGGGATAATCGCCCTGAGCAAAGACC”, the binding signal was -1.09 ± 0.133 log2FC. The same measure for “CTCGAGGATATCAAGATCTGGCCTCGGCCGCCCAACAGGAACCTCTAGCTAGCCGACTCACTATAGGGATAATCGCCCTGAGCAAAGACC”: -0.724 ± 0.117 log2FC. The same measure for “CTCGAGGATATCAAGATCTGGCCTCGGCCTGTTAAAAGGAACCTCTAGCTAGCCGACTCACTATAGGGATAATCGCCCTGAGCAAAGACC”: 2.25 ± 0.0806 log2FC. In the case of “CTCGAGGATATCAAGATCTGGCCTCGGCTCCGTAAAAGGAACCTCTAGCTAGCCGACTCACTATAGGGATAATCGCCCTGAGCAAAGACC” it was 1.22 ± 0.0847 log2FC.

Consider “CTCGAGGATATCAAGATCTGGCCTCGGCCAGCTAAAAGGAACCTCTAGCTAGCCGACTCACTATAGGGATAATCGCCCTGAGCAAAGACC”, for which the binding signal is -0.419 ± 0.146 log2FC. The same measure for “CTCGAGGATATCAAGATCTGGCCTCGGCCTTTTACCTGGAACCTCTAGCTAGCCGACTCACTATAGGGATAATCGCCCTGAGCAAAGACC”: -0.0573 ± 0.0997 log2FC. “CTCGAGGATATCAAGATCTGGCCTCGGCGTTTTAGGGGGAACCTCTAGCTAGCCGACTCACTATAGGGATAATCGCCCTGAGCAAAGACC” registered a binding signal of 1.59 ± 0.0927 log2FC. In the case of “CTCGAGGATATCAAGATCTGGCCTCGGCGTTTTAGAAGGAACCTCTAGCTAGCCGACTCACTATAGGGATAATCGCCCTGAGCAAAGACC” it was 0.37 ± 0.103 log2FC; in that of “CTCGAGGATATCAAGATCTGGCCTCGGCTTTTTATCCGGAACCTCTAGCTAGCCGACTCACTATAGGGATAATCGCCCTGAGCAAAGACC”, 1.15 ± 0.0852 log2FC; in that of “CTCGAGGATATCAAGATCTGGCCTCGGCCCATTAAAAGGAACCTCTAGCTAGCCGACTCACTATAGGGATAATCGCCCTGAGCAAAGACC”, 2.92 ± 0.0908 log2FC. In turn, “CTCGAGGATATCAAGATCTGGCCTCGGCATTTTATCAGGAACCTCTAGCTAGCCGACTCACTATAGGGATAATCGCCCTGAGCAAAGACC” had a binding signal of 2.32 ± 0.0735 log2FC. The same measure for “CTCGAGGATATCAAGATCTGGCCTCGGCGTTTTACCGGGAACCTCTAGCTAGCCGACTCACTATAGGGATAATCGCCCTGAGCAAAGACC”: 1.01 ± 0.0969 log2FC. Sequence “CTCGAGGATATCAAGATCTGGCCTCGGCAACTTAAAAGGAACCTCTAGCTAGCCGACTCACTATAGGGATAATCGCCCTGAGCAAAGACC” yielded a binding signal of 0.617 ± 0.0872 log2FC. In the case of “CTCGAGGATATCAAGATCTGGCCTCGGCCGGATAAAAGGAACCTCTAGCTAGCCGACTCACTATAGGGATAATCGCCCTGAGCAAAGACC” it was 0.58 ± 0.0859 log2FC; in that of “CTCGAGGATATCAAGATCTGGCCTCGGCTTCTTAAAAGGAACCTCTAGCTAGCCGACTCACTATAGGGATAATCGCCCTGAGCAAAGACC”, 0.549 ± 0.0953 log2FC; in that of “CTCGAGGATATCAAGATCTGGCCTCGGCGTTTTACATGGAACCTCTAGCTAGCCGACTCACTATAGGGATAATCGCCCTGAGCAAAGACC”, 2.03 ± 0.0856 log2FC.

Sequence “CTCGAGGATATCAAGATCTGGCCTCGGCCTTTTAGCAGGAACCTCTAGCTAGCCGACTCACTATAGGGATAATCGCCCTGAGCAAAGACC” gave a binding signal of 0.506 ± 0.084 log2FC. “CTCGAGGATATCAAGATCTGGCCTCGGCAATCTAAAAGGAACCTCTAGCTAGCCGACTCACTATAGGGATAATCGCCCTGAGCAAAGACC” had a binding signal of -0.296 ± 0.111 log2FC. The sequence “CTCGAGGATATCAAGATCTGGCCTCGGCGTTTTAGTAGGAACCTCTAGCTAGCCGACTCACTATAGGGATAATCGCCCTGAGCAAAGACC” yielded a binding signal of 1.61 ± 0.098 log2FC. In the case of “CTCGAGGATATCAAGATCTGGCCTCGGCGTTTTATCTGGAACCTCTAGCTAGCCGACTCACTATAGGGATAATCGCCCTGAGCAAAGACC” it was 0.898 ± 0.106 log2FC. The same measure for “CTCGAGGATATCAAGATCTGGCCTCGGCGGCTTAAAAGGAACCTCTAGCTAGCCGACTCACTATAGGGATAATCGCCCTGAGCAAAGACC”: -0.00793 ± 0.0839 log2FC; for “CTCGAGGATATCAAGATCTGGCCTCGGCCTTTTATAAGGAACCTCTAGCTAGCCGACTCACTATAGGGATAATCGCCCTGAGCAAAGACC”: 3.23 ± 0.0726 log2FC; for “CTCGAGGATATCAAGATCTGGCCTCGGCATTTTACCCGGAACCTCTAGCTAGCCGACTCACTATAGGGATAATCGCCCTGAGCAAAGACC”: -0.0737 ± 0.0918 log2FC. As for “CTCGAGGATATCAAGATCTGGCCTCGGCTTTTTACTAGGAACCTCTAGCTAGCCGACTCACTATAGGGATAATCGCCCTGAGCAAAGACC”, the binding signal came out at 3.21 ± 0.0865 log2FC. “CTCGAGGATATCAAGATCTGGCCTCGGCGCGTTAGCGGGAACCTCTAGCTAGCCGACTCACTATAGGGATAATCGCCCTGAGCAAAGACC” gave a binding signal of -0.986 ± 0.133 log2FC. The same measure for “CTCGAGGATATCAAGATCTGGCCTCGGCCGCCCAGGCGGAACCTCTAGCTAGCCGACTCACTATAGGGATAATCGCCCTGAGCAAAGACC”: -0.81 ± 0.134 log2FC; for “CTCGAGGATATCAAGATCTGGCCTCGGCATTTTACGAGGAACCTCTAGCTAGCCGACTCACTATAGGGATAATCGCCCTGAGCAAAGACC”: 3.41 ± 0.0937 log2FC.

Turning to “CTCGAGGATATCAAGATCTGGCCTCGGCTTGATAAAAGGAACCTCTAGCTAGCCGACTCACTATAGGGATAATCGCCCTGAGCAAAGACC”, the binding signal came to 0.619 ± 0.0899 log2FC. In the case of “CTCGAGGATATCAAGATCTGGCCTCGGCCTTCCACGCGGAACCTCTAGCTAGCCGACTCACTATAGGGATAATCGCCCTGAGCAAAGACC” it was -1.1 ± 0.121 log2FC. In the case of “CTCGAGGATATCAAGATCTGGCCTCGGCCTCCTAAAAGGAACCTCTAGCTAGCCGACTCACTATAGGGATAATCGCCCTGAGCAAAGACC” it was 0.715 ± 0.108 log2FC; in that of “CTCGAGGATATCAAGATCTGGCCTCGGCCAATGGGCGGGAACCTCTAGCTAGCCGACTCACTATAGGGATAATCGCCCTGAGCAAAGACC”, -0.903 ± 0.11 log2FC; in that of “CTCGAGGATATCAAGATCTGGCCTCGGCCTTTTAGTAGGAACCTCTAGCTAGCCGACTCACTATAGGGATAATCGCCCTGAGCAAAGACC”, 1.19 ± 0.0808 log2FC. In turn, “CTCGAGGATATCAAGATCTGGCCTCGGCCTTTTATACGGAACCTCTAGCTAGCCGACTCACTATAGGGATAATCGCCCTGAGCAAAGACC” gave a binding signal of 2.32 ± 0.0734 log2FC. “CTCGAGGATATCAAGATCTGGCCTCGGCGTTTTACTAGGAACCTCTAGCTAGCCGACTCACTATAGGGATAATCGCCCTGAGCAAAGACC” returned a binding signal of 2.96 ± 0.0769 log2FC. The same measure for “CTCGAGGATATCAAGATCTGGCCTCGGCCGCCCAAAGGGAACCTCTAGCTAGCCGACTCACTATAGGGATAATCGCCCTGAGCAAAGACC”: -0.802 ± 0.123 log2FC; for “CTCGAGGATATCAAGATCTGGCCTCGGCGGGGTAAAAGGAACCTCTAGCTAGCCGACTCACTATAGGGATAATCGCCCTGAGCAAAGACC”: -0.462 ± 0.0883 log2FC.

“CTCGAGGATATCAAGATCTGGCCTCGGCCTTATAAAAGGAACCTCTAGCTAGCCGACTCACTATAGGGATAATCGCCCTGAGCAAAGACC” returned a binding signal of 2.88 ± 0.0949 log2FC. In the case of “CTCGAGGATATCAAGATCTGGCCTCGGCACTTTAAAAGGAACCTCTAGCTAGCCGACTCACTATAGGGATAATCGCCCTGAGCAAAGACC” it was 2.07 ± 0.0674 log2FC. In the case of “CTCGAGGATATCAAGATCTGGCCTCGGCGCGCTAAAAGGAACCTCTAGCTAGCCGACTCACTATAGGGATAATCGCCCTGAGCAAAGACC” it was -0.366 ± 0.0916 log2FC.
